“And” between values parts separate entries of the source, which are not always exact repeats. Equal entries are not always repeated.
biological target: Solute carrier family 2, facilitated glucose transporter member 1 (Homo sapiens) (UniProt P11166); test: ST_JUDE_LEISH: Cytotoxicity at 2uM final concentration against transgenic Leishmania Mexicana promastigotes LmGLUT1 that are glucose transport deficient and complemented with the human glucose transporter GLUT1. Activity is measured by DNA content using SYBR green in vitro; assay type: functional
Sequence (P11166 whole entry): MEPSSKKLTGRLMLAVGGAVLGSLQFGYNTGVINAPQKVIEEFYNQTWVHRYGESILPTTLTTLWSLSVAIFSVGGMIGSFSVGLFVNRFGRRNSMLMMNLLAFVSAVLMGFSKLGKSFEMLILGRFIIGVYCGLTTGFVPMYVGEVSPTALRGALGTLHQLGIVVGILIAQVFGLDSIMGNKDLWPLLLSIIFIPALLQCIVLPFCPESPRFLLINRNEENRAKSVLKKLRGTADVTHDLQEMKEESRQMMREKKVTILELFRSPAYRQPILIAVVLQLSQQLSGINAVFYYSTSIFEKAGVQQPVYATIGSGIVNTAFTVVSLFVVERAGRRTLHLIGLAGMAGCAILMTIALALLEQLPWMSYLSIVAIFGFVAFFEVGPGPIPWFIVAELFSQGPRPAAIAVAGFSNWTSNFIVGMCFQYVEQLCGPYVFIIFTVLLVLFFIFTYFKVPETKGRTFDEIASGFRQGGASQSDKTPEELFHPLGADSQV

| Compound | inhibition [%] |
| --- | --- |
| Cc1[nH]c2ccccc2c1C(=O)CSc1nn(-c2ccccc2)c(=S)s1 | 5.67 |
| CCCn1c(Sc2ccc(C#N)c([N+](=O)[O-])c2)nnc1-c1ccc(N(C)C)cc1 | 5.64 |
| O=C(Nc1ccc(C(=O)OCC2CCCN3CCCCC23)cc1)c1ccc(Cl)c(Cl)c1 (stereo not drawn) | 0.06 |
| O=C(c1ccc(F)c2ccccc12)N1CCc2cc3nccc(N4CCN5CCC[C@H]5C4)c3cc21 | 3.66 |
| Cn1c(=O)c(-c2c(Cl)cccc2Cl)cc2cnc(Nc3ccc(N4CCOCC4)cc3)nc21 | 34.6 |
| CNCCNCc1cccc(-c2cccc(-c3nc4cccc(C)c4[nH]3)c2)c1 | 0.8 |
| O=C(Nc1cccc(-c2cccc(CN3CCCC3)c2)c1)c1cccc(Cl)c1 | 2.72 |
| Cc1nnc(-c2ccc3ccccc3c2)c2cn(-c3cccc([N+](=O)[O-])c3)nc12 | 5.1 |

biological target: Hexose transporter 1 (Plasmodium falciparum) (UniProt O97467); test: ST_JUDE_LEISH: Cytotoxicity at 2uM final concentration against transgenic Leishmania Mexicana promastigotes LmPfHT that are glucose transport deficient and complemented with the Plasmodium falciparum hexose transporter. Activity is measured by DNA content using SYBR green in vitro; assay type: functional

| Compound | inhibition |
| --- | --- |
| CCCc1ccc(NC(=O)c2ccc(CN3CCCN(CC4CCCCC4)CC3)cc2)cc1 | 7.86% |
| NC1=NC(c2ccccc2)(c2cccc(O)c2)C(=O)N1CCCc1ccccc1 (stereo not drawn) | 10.4% and 1.45% |
| CC(C)c1ccc(CN2CCC(NC(=O)c3ccc(-c4ccccc4F)s3)CC2)cc1 | 0.39% |
| Nc1nc(N)c2cc(N(Cc3ccccc3)Cc3ccccc3)ccc2n1 | 17.2% |
| Cc1nnsc1C(=O)Nc1ccc(-c2cccc(-c3nc4cc(F)ccc4[nH]3)c2)cc1 | 1.3% |
| CC(Cc1ccc(OCCCCOc2ccccc2)cc1)NCCc1ccc(Oc2ccccc2)cc1 (stereo not drawn) | 84.7% |
| CCOc1cc2c(cc1OCC)C(c1cc(OC)c(O)cc1Cl)NCC2 (stereo not drawn) | 0.45% |
| CNc1ccc(CNCc2ccc(-c3ccc(-c4nc5cc(C(F)(F)F)ccc5[nH]4)cc3)cc2)cc1 | -1.86% |
| CC(CCCC(=O)Nc1ccc(CC(C)NCCc2cccc(Cl)c2)cc1)NCCc1cccc(Cl)c1 (stereo not drawn) | 0.02% |
| CC1(C)NC(N)=NC(=N)N1OCCc1ccccc1 | 0.77% |
| CCc1cccc(NC(=O)c2ccc(CN3CCCN(CC4CCCCC4)CC3)cc2)c1 | 10% |
| CCCc1cc(C)ccc1OCCCON1C(N)=NC(N)=NC1(C)C | 45.5% |
| COc1ccc(NC(=O)c2ccc(-c3nc(-c4cccc(C(F)(F)F)c4)cs3)cc2)cc1N1CCN(C)CC1 | 1.59% |
| CCOc1cc(Cl)c(C(C)NC(=O)c2cccc(OC)c2)cc1OCC (stereo not drawn) | 7.46% |
| Cc1cccc2nc(-c3cccc(-c4cccc(NC(=O)c5csnn5)c4)c3)[nH]c12 | 1.69% |
| COc1c(C2CCN(CCCCNC(=O)c3ccc(-c4ccc(Cl)cc4)c(O)c3)CC2)ccc2c1CCCC2 | 2.6% |
| c1ccc(CN2CCc3cc4nccc(N5CCNCC5)c4cc32)cc1 | -1.76% |
| COc1ccc2nccc([C@@H](O)CN3CCC(NCc4cc5c(F)ccc(F)c5[nH]4)CC3)c2n1 | 86.8% |
| CC(=O)Nc1cccc(/C=C/C(=O)N2CCC(N3CCCCC3)CC2)c1 | 1.03% |
| CON(CCCN(C)C)C(=N)N | 2.02% |

| Compound | inhibition |
| --- | --- |
| COc1ccc2nccc([C@@H](O)CN3CCC(NCc4ccc5c(c4)sc(=O)n5C)CC3)c2c1 | 0.84% |
| NCCCN(Cc1ccc(Cl)c(Cl)c1)C(=O)Nc1ccc(Cl)c(Cl)c1 | 9.33% |
| O=C(/C=C/c1ccc(Br)cc1)NCCCCCN1CCC(c2c[nH]c3ccccc23)CC1 | 17.3% |
| Cc1cc(C)c2cc(CNCCCNc3nc4ccccc4[nH]3)[nH]c2c1 | 0.15% |
| CC(C)(C)c1ccc(CN2CCCCC(NC(=O)c3cc(-c4ccccc4Cl)cs3)C2)cc1 (stereo not drawn) | 3.91% |
| Cc1c[nH]c(CCNC(=O)c2cc(-c3ccc(Cl)cc3)cs2)n1 | 0.26% |
| C=CCOc1ccc(CNC2CCN(Cc3ccccc3)CC2)cc1Br | 4.16% |
| CCN1CCC(N(Cc2ccc(-c3ccc(C(F)(F)F)cc3)cc2)C(=O)Cn2c(SCc3cccc(F)c3F)cc(=O)c3ccccc32)C1 (stereo not drawn) | -0.31% |
| CCN(CCCN1CCCCC1)c1cc(C)nc(Nc2cc(C(F)(F)F)ccc2C)n1 | 0.37% |
| CCOc1cccc(C2c3c(oc4ccccc4c3=O)C(=O)N2CCN(CC)CC)c1 (stereo not drawn) | 2.93% |
| CC(C)(C)c1cc([N+](=O)[O-])cc(C(=O)Nc2ccccc2C(F)(F)F)c1O | -0.82% |
| CCc1cn(CCS(C)(=O)=O)c2ccc(C(=O)N[C@@H](Cc3ccccc3)[C@H](O)CNC(C)(C)CCCC(C)C)cc12 | 4.33% |
| Cc1[nH]c2ccccc2c1C(=O)CSc1nn(-c2ccccc2)c(=S)s1 | 7.39% |
| CCCn1c(Sc2ccc(C#N)c([N+](=O)[O-])c2)nnc1-c1ccc(N(C)C)cc1 | 4.8% |
| O=C(Nc1ccc(C(=O)OCC2CCCN3CCCCC23)cc1)c1ccc(Cl)c(Cl)c1 (stereo not drawn) | -0.05% |
| O=C(c1ccc(F)c2ccccc12)N1CCc2cc3nccc(N4CCN5CCC[C@H]5C4)c3cc21 | 1.16% |
| Cn1c(=O)c(-c2c(Cl)cccc2Cl)cc2cnc(Nc3ccc(N4CCOCC4)cc3)nc21 | 41% |
| CNCCNCc1cccc(-c2cccc(-c3nc4cccc(C)c4[nH]3)c2)c1 | 2.47% |
| O=C(Nc1cccc(-c2cccc(CN3CCCC3)c2)c1)c1cccc(Cl)c1 | 2.72% |
| Cc1nnc(-c2ccc3ccccc3c2)c2cn(-c3cccc([N+](=O)[O-])c3)nc12 | 3.95% |

— ChEMBL document CHEMBL3433997, “St. Jude Leishmania screening dataset” (2016)
